Test results: PubChem BioAssay
Active and inactive are the calls of the source.

Experiments:
[1] = test system: XIP peptide (Xip251-270) binding; test: XIP fragment 251-270 binding compounds – biochemical, small-molecule microarray, fluorescence 635/667 nm, 0.1 µg/mL protein, primary screen (AID 1182); settings: fluorescent protein binding, 635 nm, higher = more signal, called active from +8 up or from −8 down
[2] = test system: XIP peptide (Xip251-270); test: compounds binding XIP fragment 251-270 – biochemical, small-molecule microarray, fluorescence 635/667 nm, 0.5 µg/mL protein, primary screen (AID 1183); settings: fluorescence 635 nm, higher = more signal
[3] = blood-stage malaria parasite viability loss – strain 3D7, DAPI fluorescence, 100 nL, primary screen (AID 1184);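 further: parasites grown inside human red blood cells in medium with human serum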; settings: P. falciparum 3D7 growth, 3 d, higher = more signal
[4] = target: Homeobox protein Hox-A13 (Mus musculus) (UniProt Q62424); test: disruptors of Hoxa13 oligonucleotide interaction – biochemical, fluorescence polarization, labeled oligonucleotide, primary screen (AID 1185); settings: Hoxa13:DNA binding, 15 min, higher = more signal, called active from +8 up or from −8 down
Sequence of Homeobox protein Hox-A13 (Mus musculus) (Q62424 whole entry, looked up): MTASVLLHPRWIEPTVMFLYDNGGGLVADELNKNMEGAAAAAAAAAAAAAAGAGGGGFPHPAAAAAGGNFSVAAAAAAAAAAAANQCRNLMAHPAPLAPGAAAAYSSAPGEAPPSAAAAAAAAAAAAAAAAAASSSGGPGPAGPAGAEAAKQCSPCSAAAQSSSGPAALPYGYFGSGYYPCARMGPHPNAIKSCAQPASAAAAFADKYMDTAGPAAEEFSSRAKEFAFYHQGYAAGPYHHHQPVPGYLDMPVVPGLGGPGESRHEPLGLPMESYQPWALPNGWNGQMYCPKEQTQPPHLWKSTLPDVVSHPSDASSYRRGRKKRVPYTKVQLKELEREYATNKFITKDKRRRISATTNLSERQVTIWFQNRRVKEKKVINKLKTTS

**Q.** Which composite z-score [1] does the source give for C#CCCCON=C1C[C@@H](O)[C@@H](O)[C@@H]2[C@@H]3C(=O)N(CC)C(=O)[C@@H]3CC[C@H]12 here?
**A.** 0.835 (inactive)

**Q.** What about the composite z-score [2] of the same molecule?
**A.** -0.423

**Q.** What about the z-score [3] of the same molecule?
**A.** -0.263

**Q.** And the z-score [4]?
**A.** 0.0042 (inactive)

**Q.** For O=C1C[C@@H](O)[C@@H](O)[C@@H]2[C@@H]3C(=O)N(c4ccc(F)cc4F)C(=O)[C@@H]3CC[C@H]12, which composite z-score [1] is on record?
**A.** 0.139 (inactive)

**Q.** And the composite z-score [2]?
**A.** -0.0234

**Q.** What about the z-score [3] of the same molecule?
**A.** 0.289

**Q.** And the z-score [4]?
**A.** -0.55 (inactive)

**Q.** With CC(C)=NOC(C)CN1CCCc2nc(C)c(C)cc21 (stereo not drawn) as the molecule, how does the composite z-score [1] read?
**A.** 2.19 (inactive)

**Q.** What about the composite z-score [2] of the same molecule?
**A.** 0.522

**Q.** What about the z-score [3] of the same molecule?
**A.** -0.225

**Q.** And the z-score [4]?
**A.** -8.04 (active)

**Q.** For CC(=O)OC[C@H]1O[C@H](CCON=C(C)C)C=C[C@@H]1OC(C)=O, which composite z-score [1] is on record?
**A.** -0.843 (inactive)

**Q.** What about the composite z-score [2] of the same molecule?
**A.** 0.0795

**Q.** What about the z-score [3] of the same molecule?
**A.** 1.48

**Q.** And the z-score [4]?
**A.** 0.389 (inactive)

**Q.** Which results are given for CO[C@@H]1C=CCC(=O)N[C@@H](C)C(=O)OC[C@@H](NS(=O)(=O)c2ccc(C)cc2)[C@H](C)C=CCC(=O)OC[C@H]1C?
**A.** composite z-score [1]: -0.778 (inactive); composite z-score [2]: 0.247; z-score [3]: 0.251; z-score [4]: -1.06 (inactive)

**Q.** For CC(C)CON=C1C[C@@H](O)[C@@H](O)[C@@H]2[C@@H]3C(=O)N(C(C)(C)C)C(=O)[C@@H]3CC[C@@H]12, which composite z-score [1] is on record?
**A.** 0.0494 (inactive)

**Q.** And the composite z-score [2]?
**A.** -0.295

**Q.** And the z-score [3]?
**A.** -1.62

**Q.** And the z-score [4]?
**A.** -0.298 (inactive)

**Q.** For C[C@@H](c1ccccc1)N1C(=O)[C@H]2[C@H]3[C@H](O)[C@H](O)CC(=NOCc4ccccc4)[C@@H]3CC[C@H]2C1=O, which composite z-score [1] is on record?
**A.** 0.641 (inactive)

**Q.** And the composite z-score [2]?
**A.** 0.169

**Q.** And the z-score [3]?
**A.** -1.49

**Q.** And the z-score [4]?
**A.** -3 (inactive)

**Q.** With CCOC(=O)CCN1C(=O)[C@H]2[C@H]3[C@H](O)[C@H](O)CC(=NOCC=C(C)CCC=C(C)C)[C@H]3CC[C@H]2C1=O as the molecule, how does the composite z-score [1] read?
**A.** -0.322 (inactive)

**Q.** What about the composite z-score [2] of the same molecule?
**A.** -0.206

**Q.** And the z-score [3]?
**A.** 0.241

**Q.** What about the z-score [4] of the same molecule?
**A.** 0.765 (inactive)

**Q.** Which composite z-score [1] does the source give for CCN(CC)CC(O)CN1CCCCc2nc(C)c(C)cc21 (stereo not drawn) here?
**A.** -0.344 (inactive)

**Q.** And the composite z-score [2]?
**A.** -0.136

**Q.** And the z-score [3]?
**A.** 0.694

**Q.** And the z-score [4]?
**A.** -1.17 (inactive)

**Q.** What does the source list for CC(CCN1CCc2nc(-c3ccccc3)c(-c3ccccc3)cc2C1)=NO[C@H](C)c1cn([C@H](CO)Cc2ccccc2)nn1?
**A.** composite z-score [1]: 0.899 (inactive); composite z-score [2]: 0.529; z-score [3]: -0.618; z-score [4]: -5.22 (inactive)

**Q.** Which results are given for COc1ccc(COC(=O)NN=C2C[C@@H](O)[C@@H](O)[C@@H]3[C@@H]4C(=O)N(Cc5ccc6c(c5)OCO6)C(=O)[C@@H]4CC[C@H]23)cc1?
**A.** composite z-score [1]: 0.369 (inactive); composite z-score [2]: 0.174; z-score [3]: -0.427; z-score [4]: -0.118 (inactive)

**Q.** With COC(=O)CC=C[C@@H](C)[C@@H](C=NOC[C@@H](O)COCc1ccco1)OC as the molecule, how does the composite z-score [1] read?
**A.** 0.146 (inactive)

**Q.** And the composite z-score [2]?
**A.** 0.338

**Q.** And the z-score [3]?
**A.** 0.715

**Q.** And the z-score [4]?
**A.** -0.341 (inactive)
